# Test results from the supplement of paper PMC10338343.
# ± gives the standard deviation.
# System: MILI (PIWIL2) piRISC loaded with piRNA #1 (26 nt)
# Test: pre-steady-state target cleavage rate (min^-1); guide: piRNA #1 5'p-UGAGGUAGUAGGUUGUAUAGUAUCCA; MIWI and MILI are mouse PIWI proteins and EfPiwi is from a freshwater sponge; tags in brackets are library labels; higher = faster piRNA-guided slicing of the target
# Conditions: auxiliary factor: 500 nM mouse GTSF1
# Outline: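 Cleave-'n-Seq measured uncleaved targets by sequencing after a transcribed, DNA-blocked target RNA library […] was mixed with 1 nM active affinity-purified piRISC holding one synthetic guide, with or without 500 nM GTSF1 partner protein, at 33 °C in HEPES–potassium acetate buffer for 0–8 or 0–960 min. Counts were normalised to depth and to weakly complementary targets, three trials were pooled, and k3 was capped at 0.0001 min^-1. A burst-and-steady-state fit gave the pre-steady-state cleavage rate.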
# 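Further: 1 nM active piRISC with 0.1 nM target library at 33 °C single turnover.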
row,Sequence,pre-steady-state target cleavage rate
1,GGAGAGGAAACUAUAGAACCUACUACCUCA,0.178 ± 0.018
2,GGAGUGGAUACUUUACAACCUAGUACCUCA,0.0239 ± 0.0053
3,GGAGACCUAUGAUAUCAACUUACUACCUCA,0.00319 ± 0.0027
4,GGAGACCUAUGUAUACAACCUACUACACUCA,0.12 ± 0.018
5,GGAGACCUUACUAUACAACCUACCACCUCA,0.118 ± 0.015
6,GGAGACCUAACUAUACAAGCUACUACCACA,0.309 ± 0.029
7,GGAGACCUAACUUUACAACCUACUACCACA,0.109 ± 0.024
8,GGAGACCUAUCAAUACUACCUACUACCUCA,0.0216 ± 0.0056
9,GGAGACCUAUGUAUACAACCUACAACGUCA,0.00278 ± 0.0027
10,GGAGACCUUACUAAACAACCUUCUACCUCA,0.00652 ± 0.0027
11,GGAGUGGAAACUAAACAACCUACUACCUCA,0.201 ± 0.02
12,GGAGACGAUACUAUACUUCCUACUACCUCA,0.242 ± 0.016
13,GGAGACCUAUGAUAACAACCUACUUACCUCA,0.00599 ± 0.0021
14,GGAGACCUAUGAUAUGUUCCUAUCUACCUCA,< 0.0001
15,GGAGACCUAUGUAUACAAGGUACUACCUCA,0.0261 ± 0.0047
16,GGAGAGGAUACUAUACUUGCUACUACCUCA,0.0407 ± 0.0049
17,GGAGACCUAUCUAUACAACCUACUACCUCG [g2:g20:cont:t1G],0.11 ± 0.012
18,GGAGACGAUACAAUACAACGUACUACCUCA,0.0185 ± 0.0029
19,GGAGACCUAUGAUUACAACGUACUACCUCA,0.00443 ± 0.0016
20,GGAGACGAUAGUAUUCAACCUACUACCUCA,0.156 ± 0.012

row,Sequence,pre-steady-state target cleavage rate
1,GGAGACCAUACUAUACAAGCUACAACCUCA,0.212 ± 0.022
2,GGAGACCUUACUAUACAACCAACUACGUCA,0.00333 ± 0.0023
3,GGAGACCUAUCAAUACAACCUACUACCUGA,0.0265 ± 0.0091
4,GGAGACCUAAGUAUACAACCUACUAGCUCA,0.0149 ± 0.0043
5,GGAGACCUAUGAUAUGUUGCUUGAACCUCA,< 0.0001
6,GGAGAGGAUACUAUACAACCUACAUGCUCA,0.00576 ± 0.003
7,GGAGACCUAUGAUUAUAACCUACUACCUCA,0.00484 ± 0.0026
8,GGAGACCUAUCUUACAACCUACUACCUCA,0.0336 ± 0.0082
9,GGAGUGGAUAGUAAACAACCUACUACCUCA,0.0879 ± 0.0084
10,GGAGACGAUACUAUACAACCAUACUACCUCA,0.00651 ± 0.0034
11,GGAGACCUAUGAUAUGUUGCUACUCCUCA,< 0.0001
12,GGAGACCUUACUAUUCAACCUACUACGUCA,0.0709 ± 0.0096
13,GGAGACCUAUGUAUAUAACCUACUACCUCA,0.0579 ± 0.0076
14,GGAGACCAAUACUAUACAACCUACUACCUCA,0.193 ± 0.021
15,GGAGACCUAUGAUAACAACCUACUAACCUCA,0.00664 ± 0.002
16,GGAGACCUAUGAUAUGUAUCCUACUACCUCA,0.0082 ± 0.0021
17,GGAGACCUAUGAAUACAACCUAACUACCUCA,0.00316 ± 0.0021
18,GGAGACCUUACUAUACAAGCUACUACGUCA,0.203 ± 0.029
19,GGAGACCUAUGUAUACUACCUACUACCUCA,0.0517 ± 0.008
20,GGAGACCUAUGAUUUACAACCUACUACCUCA,0.00564 ± 0.003
